PubChem BioAssay AID434994 (NMMLSC, 2010)
This is one part of the list. Values without a mark were called inactive.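 The calls were made as follows: active = superoxide signal below 65% of the plate average of sample wells; inactive = the rest.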

Experiment: retest of yeast aging ROS inhibitors – cherry picked compounds, confirmation (AID 434994);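 also: cells aged with compound for 7 days at 30 degrees C before staining; 100% equals mean DHE fluorescence of all compound wells on the plate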
Details: S. cerevisiae aging, superoxide DHE fluorescence; at 10 µM; active compounds read low

Compound	superoxide response (% of plate)
C[C@]12CCC3C(CC[C@H]4C[C@@H](O)CC[C@]34C)C1C[C@@H](O)[C@H]2O (some centres not stated)	90.6%
CN1CCN(C(=S)SCC(=O)Nc2ccc(Cl)cc2C(=O)c2ccccc2)CC1	111%
